This is a sample that favours compounds with a hit; in the whole collection about 9% have one here.
ALOX12 inh – ALOX12 (human) lipoxygenase inhibition; Potency, µM (doses to about 108 µM), for inactives: at the highest dose activity change, negative = inhibition, most hits filed as inhibitors; P18054; purified 12hLO, xylenol orange hydroperoxide absorbance; 580,000 compounds, 1.1% hits; also: % is scaled to controls: 0 for no effect and ±100 for the full control effect
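Purified human 12hLO at 150 nM in 25 mM Hepes, 0.01% Triton X-100, pH 7.0, preincubated 15 min at room temperature with compound. Reaction started with 40 uM arachidonic acid, 30 min at room temperature. Hydroperoxide measured by Fe-xylenol orange, 573/405 nm absorbance ratio.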
BAZ2B block – inhibitors of human BAZ2B bromodomain; Q9UIF8; AID 504333; AlphaScreen BAZ2B-H3K14Ac peptide displacement; 360,000 compounds, 4.4% hits; Potency, µM (titrated, usually from 114 µM), for inactives: at the highest dose activity change, negative = inhibition, most hits filed as inhibitors; also: % is scaled to controls: 0 for no effect and ±100 for the full control effect; nearly all actives have a fitted effect of over 60% in size
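Inhibition is scored as reduced AlphaScreen emission. The BAZ2B/b-H3(5-23)K14Ac complex (50 nM each) in PBS pH 7.4, 0.01% Tween-20 meets compound (up to 110 uM) for 30 min at RT before bead addition.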
HP1b chromo inh – HP1-beta chromodomain-methylated histone interaction inhibition; AlphaScreen HP1-beta / biotin-H3K9me3 peptide binding; Potency, µM (titrated, usually from 114 µM), without a hit: top-dose activity change, negative = inhibition, usual class: inhibitors; 390,000 compounds, 0.56% hits; AID 540317; also: nearly all actives have a fitted effect of over 70% in size
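AlphaScreen: HP1-beta (50 nM) preformed 30 min with biotin-H3(1-18)K9me3 peptide (50 nM) in PBS pH 7.4, 0.01% Tween-20. Compound added for 30 min at RT, then streptavidin donor/nickel chelate acceptor beads (10 ug/mL) for 30 min.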
G9a block – inhibitors of human histone lysine methyltransferase G9a; G9a H3K9 monomethylation, AlphaScreen, 2 h; Potency, µM (top dose mostly 102 µM), inactives show top-dose activity, negative = inhibition, usual class: inhibitors; 350,000 compounds, 8.8% hits; also: % is scaled to controls: 0 for no effect and ±100 for the full control effect; nearly all actives have a fitted effect of over 75% in size
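AlphaScreen detection with an anti-monomethyl H3K9 antibody quantified product after a 2 h room-temperature reaction containing 500 nM biotinylated H3K9 peptide, 20 µM SAM and 20 nM enzyme, which had been preincubated 15 min with compound.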
JMJD2A Tudor inh – inhibitors of human JMJD2A Tudor domain; O75164; AlphaScreen JMJD2A-Tudor / H3K4me3 peptide binding; Potency, µM (series often up to 114 µM), for the others: at the highest dose activity change, negative = inhibition, hits mostly inhibitors; 390,000 compounds, 4.4% hits; AID 504339; also: % is scaled to controls: 0 for no effect and ±100 for the full control effect; nearly all actives have a fitted effect of over 50% in size
PLK1 PBD inh – blocks phosphopeptide binding to human PLK1 polo-box domain; Plk1 PBD binding of FITC phosphopeptide, fluorescence polarization; Potency, µM, inactives show max response, negative = inhibition, actives largely listed as inhibitors; AID 720504; P53350; 360,000 compounds, 2.8% hits; also: series mostly up to about 57 µM; % is scaled to controls: 0 for no effect and ±100 for the full control effect; nearly all actives have a fitted effect of over 65% in size
The depositor's hits bear a star; i = inactive; ? = inconclusive; / = no result given; [ ] = remark or other dose. Calls follow the shape of the dose curve; as a rule, active = well fitted curve in the direction sought with a large enough effect; inconclusive = small, poorly fitted or top-dose-only effect, or another doubt; inactive = no such curve, though single readings can be large; an effect the other way counts as inactive or inconclusive. Potency is read from the fitted curve at half-maximal effect.

SMILES	ALOX12 inh	BAZ2B block	HP1b chromo inh	G9a block	JMJD2A Tudor inh	PLK1 PBD inh
CCS(=O)(=O)N1Cc2ccccc2CC1C(=O)OCC(=O)N(C(C)C)C(C)C (stereo not drawn)	8.6%	/	33.8%	-7.2%	-13.5%	-0.9%
Fc1ccc(C2=CC(c3ccc(Br)o3)n3ncnc3N2)cc1 (stereo not drawn)	/	-15.5%	-6.9%	8.91µM*	31.6µM*	10.6µM*
Cc1cc(NCc2ccccn2)ccc1Br	?	50.1µM*	-38.2%	25.1µM*	8.91µM*	-3.6%
COc1ccc(C(=O)N(CC2CC2)CC2CN(C(=O)Nc3ccccc3)CCO2)cc1OC (stereo not drawn)	76.6%	/	/	/	/	/
CC(=O)c1c(N2CCN(c3ccccc3)CC2)nc(=S)n(-c2ccccc2)c1C	?	-19.1%	-0.3%	-33.4%[59 µM]	-31.5%	-20.1%
O=C(O)C1CC(O)CN1C(=S)Nc1ccccc1 (stereo not drawn)	?	-13.0%	12.8%	?	-19.0%	-5.0%
CCCC(=O)c1cc(F)c(N2CCOCC2)cc1C	15.6%	4.6%	-8.5%	2.9%	-35.5%	23.8µM*
CCCC[C@@H]1CNC(=S)N1CC1CCCCC1	50.1µM*	-15.3%	19.3%	21.1%[59 µM]	-23.7%	-11.1%
COc1cnn(-c2cccc(C(F)(F)F)c2)c(=O)c1Cl	159.4%	/	3.1%	/	-10.3%	-2.3%
COc1cc(NC(=O)c2cnc(-c3ccc(F)cc3)nc2-c2ccncc2)cc(OC)c1	13.3%	/	/	/	/	/
Cc1cnc(CNc2ccnc(-c3ccc(C(=O)N(C)C)cc3)n2)cn1	35.5µM*	/	/	/	/	/
CN1CCN(/N=C/c2ccc(-c3ccccc3)cc2)CC1	-3.4%	22.1%	?	70.8µM*	39.8µM*	-19.2%
CCCOc1ccc(/C=N/Nc2ccccc2[N+](=O)[O-])c(OCCC)c1	-27.2%	2.51µM*	22.4µM*	8.91µM*	14.1µM*	-1.8%
O=C(O)c1sc2cccc(Cl)c2c1Cl	?	5.4%	-5.6%	/	-8.3%[11.4 µM]	23.8µM*
COc1ccc(-c2ccc(/C=N/NC(=O)Cc3nnc(N)s3)o2)cc1Cl	358.0%	?	1.5%	20µM*	-28.9%	-8.9%
CC(C)CC1C(C#N)=C(N)Oc2n[nH]c(-c3cccs3)c21 (stereo not drawn)	?	-6.1%	51.0%	-14.9%	-18.7%	-18.9%
Cc1nc(C)c(N)c(=O)[nH]1	-14.2%	-27.6%	28.6%	50.1µM*	-9.0%[11.4 µM]	-15.1%
Cc1cc2c(s1)c1cnn(Cc3cc(F)c(F)c(F)c3F)c(=O)c1n2C	/	/	/	/	-8.2%	/
Cc1ccc(/C=C2\C(=N)N3N=C(CC(=O)N4CCCCC4)SC3=NC2=O)cc1	-12.3%	-15.3%[57.1 µM]	30.6%	13.7%	-23.6%	?
Cc1nn(-c2ccccc2)c(C)c1C(=O)OCC(=O)Nc1ccc(C(N)=O)cc1	-27.8%	/	/	/	/	11.9%
Cc1ccccc1N1CCN(C(=S)c2ccc(-c3ccc([N+](=O)[O-])cc3)o2)CC1	?	7.94µM*	?	/	?	?
CCOc1ccc(NC(=O)CN(C)c2ccc(S(=O)(=O)N3CCOCC3)cn2)cc1OCC	1.7%	34.7%	24.2%	4.8%[12.7 µM]	0.8%	-4.9%
Cc1ccc2c(c1)c1c3n2CCN(CC#N)C3CCC1 (stereo not drawn)	-1.6%	?	29.3%	6.2%[59 µM]	-21.2%	-7.6%
CCN(CC)CCn1c(NCc2ccc(C)o2)nc2ccccc21	-2.1%	?	6.1%	50.1µM*	?	-1.4%
CCCCC#Cc1ccccc1COC[B-](F)(F)F	104.3%	/	/	/	/	/

Bioassay records (PubChem)
